Test results from PubChem BioAssay (NCI).
About 83,000 compounds went through this panel and 20% of them were active in at least one assay; those are over-represented in the sample as a whole.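 Negative percent growth values reflect cell death: -40 means 40% of the cells present at the start died, and -100 means all died.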 Values without a mark were called inactive. Calls of active or inactive are those of the source. The calls were made as follows: active = growth percent below 10; inactive = the rest.

Legend:
Assay in all cases: NCI-60 one-dose screen, 48 h (100 = growth as untreated, 0 = no growth, -100 = all killed)
Conditions in all cases: 10 µM unless noted
[1] = system: NCI-H23 lung
[2] = system: NCI-H226 lung
[3] = system: NCI-H322M lung
[4] = system: HOP-62 NSCLC
[5] = system: NCI-H460 lung
[6] = system: HOP-92 NSCLC
[7] = system: NCI-H522 lung
[8] = system: A549/ATCC NSCLC
[9] = system: 786-0 renal
[10] = system: COLO 205 colon
[11] = system: DU-145 prostate
[12] = system: K-562 leukemia
[13] = system: MALME-3M melanoma
[14] = system: MDA-MB-231 breast
[15] = system: RXF 393 renal
[16] = system: SF-268 CNS
[17] = system: SF-295 CNS
[18] = system: SF-539 CNS
[19] = system: UACC-257 melanoma

**Q.** `CO[C@H]1/C=C/O[C@@]2(C)Oc3c(C)c(O)c4c(c3C2=O)C(=O)C(/C=N/N(c2ccccc2)c2ccccc2)=C(NC(=O)/C(C)=C\C=C\[C@H](C)[C@H](O)[C@@H](C)[C@@H](O)[C@@H](C)[C@H](OC(C)=O)[C@@H]1C)C4=O` was tested. Which growth [1] did it give?
**A.** 5.83% (active)

**Q.** And the growth [2]?
**A.** 18.4%

**Q.** What about the growth [3] of the same compound?
**A.** 22.2%

**Q.** What about the growth [4] of the same compound?
**A.** -76.7% (active)

**Q.** What about the growth [5] of the same compound?
**A.** -50.7% (active)

**Q.** What about the growth [6] of the same compound?
**A.** -48.6% (active)

**Q.** What about the growth [7] of the same compound?
**A.** -24% (active)

**Q.** What about the growth [8] of the same compound?
**A.** 3.7% (active)

**Q.** What about the growth [9] of the same compound?
**A.** 3.91% (active)

**Q.** And the growth [10]?
**A.** -60.3% (active)

**Q.** And the growth [11]?
**A.** 12.9%

**Q.** And the growth [12]?
**A.** 7.47% (active)

**Q.** What about the growth [13] of the same compound?
**A.** -43.9% (active)

**Q.** And the growth [14]?
**A.** -40.1% (active)

**Q.** And the growth [15]?
**A.** -61.9% (active)

**Q.** And the growth [16]?
**A.** 14.9%

**Q.** And the growth [17]?
**A.** -72.3% (active)

**Q.** What about the growth [18] of the same compound?
**A.** -69.8% (active)

**Q.** And the growth [19]?
**A.** -22.5% (active)

**Q.** With `CCC(O)(C(c1ccccc1)c1ccccn1)C(c1ccccc1)c1ccccn1` (stereo unspecified) as the compound, how does the growth [1] read?
**A.** 110%

**Q.** And the growth [2]?
**A.** 104%

**Q.** What about the growth [3] of the same compound?
**A.** 98.6%

**Q.** What about the growth [4] of the same compound?
**A.** 106%

**Q.** And the growth [5]?
**A.** 110%

**Q.** What about the growth [6] of the same compound?
**A.** 109%

**Q.** What about the growth [7] of the same compound?
**A.** 102%

**Q.** What about the growth [8] of the same compound?
**A.** 104%

**Q.** And the growth [9]?
**A.** 105%

**Q.** And the growth [10]?
**A.** 105%

**Q.** And the growth [11]?
**A.** 103%

**Q.** What about the growth [12] of the same compound?
**A.** 101%

**Q.** What about the growth [13] of the same compound?
**A.** 94.4%

**Q.** And the growth [14]?
**A.** 120%

**Q.** And the growth [15]?
**A.** 118%

**Q.** What about the growth [16] of the same compound?
**A.** 95.3%

**Q.** And the growth [17]?
**A.** 122%

**Q.** What about the growth [18] of the same compound?
**A.** 92.1%

**Q.** What about the growth [19] of the same compound?
**A.** 112%

**Q.** What does the source list for `O=C1CC(c2ccc3c(c2)OCO3)Nc2cc3c(cc21)OCO3` (stereo unspecified)?
**A.** growth [1]: 44.5%; growth [2]: 64.5%; growth [3]: 57.5%; growth [4]: 29.7%; growth [5]: 5.95% (active); growth [6]: 29.2%; growth [7]: -9.02% (active); growth [8]: 10.1%; growth [9]: 30.8%; growth [10]: -27.1% (active); growth [11]: 15.3%; growth [12]: 10.2%; growth [13]: 75.2%; growth [14]: 24.7%; growth [15]: -11.2% (active); growth [16]: 44%; growth [17]: 7.59% (active); growth [18]: 6.5% (active); growth [19]: 39.6%

**Q.** Which results are given for `CN(C)S(=O)(=O)n1cnc([C@@H]2[C@@H]3C(=O)OC[C@@H]3C[C@]23N=CN(Cc2ccccc2)C3=O)c1`?
**A.** growth [1]: 128%; growth [2]: 110%; growth [3]: 110%; growth [4]: 95.9%; growth [5]: 113%; growth [6]: 110%; growth [7]: 102%; growth [8]: 123%; growth [9]: 102%; growth [10]: 118%; growth [11]: 111%; growth [12]: 116%; growth [13]: 110%; growth [14]: 112%; growth [15]: 126%; growth [16]: 95.6%; growth [17]: 105%; growth [18]: 98.5%; growth [19]: 116%

**Q.** Which results are given for `NS(=O)(=O)c1cnccc1-n1ccc(=O)c(S(N)(=O)=O)c1`?
**A.** growth [1]: 91.4%; growth [2]: 84.1%; growth [3]: 94.2%; growth [4]: 85.6%; growth [5]: 109%; growth [6]: 80.9%; growth [7]: 9.19% (active); growth [8]: 33.9%; growth [9]: 97.5%; growth [10]: 94.4%; growth [11]: 106%; growth [12]: 84.1%; growth [13]: 50.1%; growth [14]: 94%; growth [15]: 139%; growth [16]: 101%; growth [17]: 59.1%; growth [18]: 97.8%; growth [19]: 115%

**Q.** How did the growth [1] turn out when `COc1cc2c(O)n(CCCn3ccnc3)c3c4cnc5cccc(c(=O)c3c2cc1OC)c54` was run?
**A.** 38.8%

**Q.** What about the growth [2] of the same compound?
**A.** 41.8%

**Q.** What about the growth [3] of the same compound?
**A.** 77.9%

**Q.** And the growth [4]?
**A.** 13.1%

**Q.** And the growth [5]?
**A.** 6.78% (active)

**Q.** And the growth [6]?
**A.** 28%

**Q.** What about the growth [7] of the same compound?
**A.** 18.7%

**Q.** What about the growth [8] of the same compound?
**A.** 35.6%

**Q.** And the growth [9]?
**A.** 7.01% (active)

**Q.** And the growth [10]?
**A.** 33.1%

**Q.** What about the growth [11] of the same compound?
**A.** 19.2%

**Q.** And the growth [12]?
**A.** 11.6%

**Q.** And the growth [13]?
**A.** 67.1%

**Q.** And the growth [14]?
**A.** 51.2%

**Q.** What about the growth [15] of the same compound?
**A.** 39.5%

**Q.** And the growth [16]?
**A.** 36.4%

**Q.** What about the growth [17] of the same compound?
**A.** 21.4%

**Q.** What about the growth [18] of the same compound?
**A.** 22.1%

**Q.** What about the growth [19] of the same compound?
**A.** 45.2%

**Q.** What does the source list for `Cn1ncc2c(Nc3ccc(Br)cc3)nc(Nc3ccc(Br)cc3)nc21`?
**A.** growth [1]: 27.5%; growth [2]: 62.1%; growth [3]: 73%; growth [4]: 23.8%; growth [5]: 8.2% (active); growth [6]: 7.66% (active); growth [7]: 44.8%; growth [8]: 48.1%; growth [9]: -38.9% (active); growth [10]: 64%; growth [11]: 68.3%; growth [12]: 11.4%; growth [13]: 55.4%; growth [14]: 17.7%; growth [15]: 64.1%; growth [16]: 57.6%; growth [17]: 40.2%; growth [18]: 64.9%; growth [19]: 82.6%

**Q.** With `COc1ccc(OC)c(/C=C2\COc3ccc(O)c(O)c3C2=O)c1` as the compound, how does the growth [1] read?
**A.** 48.9%

**Q.** And the growth [2]?
**A.** 85.2%

**Q.** What about the growth [3] of the same compound?
**A.** 54.3%

**Q.** What about the growth [4] of the same compound?
**A.** 30.2%

**Q.** What about the growth [5] of the same compound?
**A.** 4.53% (active)

**Q.** What about the growth [6] of the same compound?
**A.** 56.7%

**Q.** And the growth [7]?
**A.** -33.4% (active)

**Q.** What about the growth [8] of the same compound?
**A.** 48.1%

**Q.** What about the growth [9] of the same compound?
**A.** 22.4%

**Q.** And the growth [10]?
**A.** 95.3%

**Q.** What about the growth [11] of the same compound?
**A.** 3.87% (active)

**Q.** And the growth [12]?
**A.** 5.87% (active)

**Q.** What about the growth [13] of the same compound?
**A.** -5.32% (active)

**Q.** And the growth [14]?
**A.** 9.33% (active)

**Q.** And the growth [16]?
**A.** 15.9%

**Q.** And the growth [17]?
**A.** 78.4%

**Q.** What about the growth [18] of the same compound?
**A.** -23.1% (active)

**Q.** And the growth [19]?
**A.** 49.4%
